The results in this text go back to PubChem BioAssay.

A number with no mark means an inactive call. The list shows a part of the results. The source made the active and inactive calls.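 The calls were made as follows, unless noted: active = mean inhibition above 46.68%, the untreated control wells mean plus 3 SD; inactive = the rest.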

Assay [1] concerns the target Nuclear receptor coactivator 1 (Homo sapiens) (UniProt Q15788). Briefly: NCOA1 GAL4-fusion reporter inhibition – cell-based, luminescence, quadruplicate, confirmation (AID 588820).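 Also: 0% = DMSO wells and 100% = gossypol 36 µM treated wells.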 Conditions: HEK293 GAL4-SRC1 luciferase reporter, at 3.6 µM, hits give high values.
Assay [2] in a line: repression of VP16-driven luciferase reporter – cell-based, luminescence, high throughput, counter-screen for SRC1 inhibitor project (AID 588824; in the data active = inhibition above about 25%). Conditions: cell-based VP16 transactivation luciferase luminescence; at 3.6 µM; hits give high values. Background: In a reporter assay the amount or activity of a reporter protein is the signal.
Assay [3] in a line: StAR promoter reporter inhibitors, counter-screen for LRH-1 inverse agonist project, cell-based, luminescence, high throughput (AID 651611; in the data active = inhibition above about 28%). The conditions noted are these: StAR promoter luciferase reporter counterscreen, at 3.6 µM, hits give high values.
In assay [4] the target is Nuclear receptor subfamily 5 group A member 2 (Homo sapiens) (UniProt O00482). Briefly: NR5A2 activity suppression in reporter cells – cell-based, luminescence, confirmation (AID 651613; in the data active = inhibition above about 42%;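 also: HEK293T cells co-transfected with LRH-1 and StAR promoter luciferase reporter; 0% = vehicle wells and 100% = parental cells lacking receptor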). Conditions: cell-based LRH-1 luciferase reporter, inverse agonism; at 3.6 µM; hits give high values.
The target of assay [5] is Steroidogenic factor 1 (Homo sapiens) (UniProt Q13285). The assay is described as follows: inverse agonism at SF1 nuclear receptor – cell-based, luminescence, high throughput, counter-screen for LRH-1 inverse agonist project (AID 651614; in the data active = inhibition above about 44%;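 also: cells cotransfected with StAR promoter reporter and SF1 expression vector; 0% = vehicle on cells with receptor and 100% = vehicle on cells lacking receptor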). The conditions noted are these: cell-based SF1 luciferase reporter, at 3.6 µM, hits give high values.
Assay [6] is described as follows: compounds suppressing VP16-driven luciferase signal – cell-based, luminescence, high throughput, counter-screen for LRH-1 inverse agonist project (AID 651615; in the data active = inhibition above about 33%). Conditions: Gal4-VP16 luciferase reporter cells, at 3.6 µM, hits give high values.
For assay [7], the system named is transactivating tegument protein VP16 (Human herpesvirus 1). The assay is described as follows: compounds suppressing VP16-driven luciferase signal – cell-based, luminescence, single concentration, counter-screen for SRC2 inhibitor project (AID 652007; in the data active = inhibition above about 36%). The conditions noted are these: cell-based VP16 transactivation luciferase reporter, at 8.9 µM, hits give high values. On the technique in general: The purpose of a counterscreen is to sort out artefacts and off-target activity.

Assay [8] addresses Nuclear receptor coactivator 2 (Homo sapiens) (UniProt Q15596). Briefly: inhibition of GAL4-SRC2 driven luciferase expression – cell-based, luminescence, HEK293, triplicate, confirmation (AID 652008;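 active = mean inhibition above 46.5%, the solvent-only control mean plus 3 SD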;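 also: 0% = DMSO-treated cells and 100% = Gossypol at 36 µM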). Conditions: HEK293 GAL4-SRC2 luciferase reporter, at 8.9 µM, hits give high values.
Assay [9] addresses Oxysterols receptor LXR-beta (Homo sapiens) (UniProt P55055). Briefly: nonspecific reporter activation via LXR – cell-based, luminescence, HEK293, H. contortus campaign, counter-screen for hcDAF-12 agonist project, confirmation (AID 743027;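 active = mean percent activation of the reporter above a cutoff set as the average over tested compounds plus their standard deviation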). Conditions: HEK293 Gal4-LXR tk-luc reporter, 24 h, at 6.8 µM, hits give high values, normalized: DMSO 0%, positive control 100%.
Assay [10] concerns Nuclear hormone receptor DAF-12 (Haemonchus contortus). Briefly: hcDAF-12 luciferase reporter activation, retest – cell-based, luminescence, HEK293, lit1-tk-luc, triplicate, confirmation (AID 743032;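 active = mean activation across triplicate tests above the threshold derived from the earlier primary screen, cut at about 5.5% in these data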;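 also: 0% = DMSO only wells and 100% = 3 µM Δ7-dafachronic acid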). The conditions noted are these: HEK293 hcDAF-12 lit1-tk-luc reporter, at 6.8 µM, hits give high values, % of Δ7-dafachronic acid response.

Chain of Nuclear receptor coactivator 2 (Homo sapiens) (Q15596 whole entry, looked up, the tested form may be a part): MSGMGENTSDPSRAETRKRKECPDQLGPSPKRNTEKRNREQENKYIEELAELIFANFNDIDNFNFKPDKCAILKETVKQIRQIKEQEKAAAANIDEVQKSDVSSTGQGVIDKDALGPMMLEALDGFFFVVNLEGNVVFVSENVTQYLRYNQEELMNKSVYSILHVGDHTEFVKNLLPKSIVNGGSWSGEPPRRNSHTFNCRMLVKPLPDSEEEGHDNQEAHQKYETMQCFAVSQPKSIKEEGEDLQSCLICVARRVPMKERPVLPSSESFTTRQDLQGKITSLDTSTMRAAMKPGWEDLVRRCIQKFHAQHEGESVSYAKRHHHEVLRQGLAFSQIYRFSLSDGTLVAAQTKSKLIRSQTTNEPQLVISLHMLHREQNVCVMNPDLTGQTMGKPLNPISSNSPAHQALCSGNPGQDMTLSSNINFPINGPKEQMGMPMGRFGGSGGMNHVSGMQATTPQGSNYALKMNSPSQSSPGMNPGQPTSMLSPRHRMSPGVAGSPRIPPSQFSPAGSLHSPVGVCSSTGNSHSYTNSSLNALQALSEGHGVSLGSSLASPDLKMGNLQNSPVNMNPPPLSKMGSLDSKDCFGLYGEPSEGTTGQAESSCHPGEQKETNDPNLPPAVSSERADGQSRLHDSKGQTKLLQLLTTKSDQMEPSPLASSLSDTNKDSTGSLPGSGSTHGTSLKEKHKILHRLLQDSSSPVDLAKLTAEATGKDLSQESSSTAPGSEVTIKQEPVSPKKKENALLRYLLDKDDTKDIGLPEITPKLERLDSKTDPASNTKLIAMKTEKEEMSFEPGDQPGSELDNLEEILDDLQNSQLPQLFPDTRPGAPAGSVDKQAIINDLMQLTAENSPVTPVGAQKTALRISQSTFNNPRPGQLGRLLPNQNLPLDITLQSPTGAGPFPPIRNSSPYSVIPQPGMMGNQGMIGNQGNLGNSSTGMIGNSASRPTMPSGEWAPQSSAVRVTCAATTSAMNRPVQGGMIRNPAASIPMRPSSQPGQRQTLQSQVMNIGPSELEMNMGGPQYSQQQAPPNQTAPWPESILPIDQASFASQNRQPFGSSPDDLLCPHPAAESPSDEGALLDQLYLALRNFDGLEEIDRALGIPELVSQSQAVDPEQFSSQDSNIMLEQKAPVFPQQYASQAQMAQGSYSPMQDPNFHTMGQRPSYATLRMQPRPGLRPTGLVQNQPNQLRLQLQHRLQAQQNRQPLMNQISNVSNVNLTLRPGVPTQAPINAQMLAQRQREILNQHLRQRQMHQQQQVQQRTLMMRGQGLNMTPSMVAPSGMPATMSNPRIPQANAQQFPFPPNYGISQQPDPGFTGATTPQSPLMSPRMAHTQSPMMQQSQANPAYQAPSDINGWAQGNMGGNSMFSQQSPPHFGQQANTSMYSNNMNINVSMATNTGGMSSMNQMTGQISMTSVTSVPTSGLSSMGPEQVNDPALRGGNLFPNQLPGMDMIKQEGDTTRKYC
Chain of Steroidogenic factor 1 (Homo sapiens) (Q13285 whole entry, looked up, the tested form may be a part): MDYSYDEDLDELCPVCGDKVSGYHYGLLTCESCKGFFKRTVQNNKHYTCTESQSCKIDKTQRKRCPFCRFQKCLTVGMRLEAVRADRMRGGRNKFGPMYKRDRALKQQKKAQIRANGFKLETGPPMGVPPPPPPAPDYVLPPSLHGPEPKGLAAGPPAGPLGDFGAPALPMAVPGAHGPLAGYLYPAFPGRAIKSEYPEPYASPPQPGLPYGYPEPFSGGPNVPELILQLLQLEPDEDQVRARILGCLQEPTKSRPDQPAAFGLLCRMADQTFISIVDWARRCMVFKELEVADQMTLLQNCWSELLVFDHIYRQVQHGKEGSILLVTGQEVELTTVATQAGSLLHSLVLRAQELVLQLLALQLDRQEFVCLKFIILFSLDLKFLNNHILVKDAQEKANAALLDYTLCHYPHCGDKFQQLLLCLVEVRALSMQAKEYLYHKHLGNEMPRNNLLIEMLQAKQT
Chain of Nuclear receptor subfamily 5 group A member 2 (Homo sapiens) (O00482 whole entry, looked up): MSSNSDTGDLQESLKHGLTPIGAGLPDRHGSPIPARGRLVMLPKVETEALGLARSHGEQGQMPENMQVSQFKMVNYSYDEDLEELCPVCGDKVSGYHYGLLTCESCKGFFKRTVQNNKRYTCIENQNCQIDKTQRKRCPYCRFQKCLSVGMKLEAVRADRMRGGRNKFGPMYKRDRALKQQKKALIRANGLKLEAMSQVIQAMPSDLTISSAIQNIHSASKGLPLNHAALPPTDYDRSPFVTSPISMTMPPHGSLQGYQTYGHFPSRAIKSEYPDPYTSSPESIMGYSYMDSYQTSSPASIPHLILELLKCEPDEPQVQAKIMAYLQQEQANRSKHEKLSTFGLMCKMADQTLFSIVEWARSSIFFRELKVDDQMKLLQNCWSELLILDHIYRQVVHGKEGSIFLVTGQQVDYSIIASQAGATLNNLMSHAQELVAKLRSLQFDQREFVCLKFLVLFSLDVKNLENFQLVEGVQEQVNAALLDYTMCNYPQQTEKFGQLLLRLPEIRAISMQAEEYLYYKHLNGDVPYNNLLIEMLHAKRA
Chain of Nuclear receptor coactivator 1 (Homo sapiens) (Q15788 whole entry, looked up, the tested form may be a part): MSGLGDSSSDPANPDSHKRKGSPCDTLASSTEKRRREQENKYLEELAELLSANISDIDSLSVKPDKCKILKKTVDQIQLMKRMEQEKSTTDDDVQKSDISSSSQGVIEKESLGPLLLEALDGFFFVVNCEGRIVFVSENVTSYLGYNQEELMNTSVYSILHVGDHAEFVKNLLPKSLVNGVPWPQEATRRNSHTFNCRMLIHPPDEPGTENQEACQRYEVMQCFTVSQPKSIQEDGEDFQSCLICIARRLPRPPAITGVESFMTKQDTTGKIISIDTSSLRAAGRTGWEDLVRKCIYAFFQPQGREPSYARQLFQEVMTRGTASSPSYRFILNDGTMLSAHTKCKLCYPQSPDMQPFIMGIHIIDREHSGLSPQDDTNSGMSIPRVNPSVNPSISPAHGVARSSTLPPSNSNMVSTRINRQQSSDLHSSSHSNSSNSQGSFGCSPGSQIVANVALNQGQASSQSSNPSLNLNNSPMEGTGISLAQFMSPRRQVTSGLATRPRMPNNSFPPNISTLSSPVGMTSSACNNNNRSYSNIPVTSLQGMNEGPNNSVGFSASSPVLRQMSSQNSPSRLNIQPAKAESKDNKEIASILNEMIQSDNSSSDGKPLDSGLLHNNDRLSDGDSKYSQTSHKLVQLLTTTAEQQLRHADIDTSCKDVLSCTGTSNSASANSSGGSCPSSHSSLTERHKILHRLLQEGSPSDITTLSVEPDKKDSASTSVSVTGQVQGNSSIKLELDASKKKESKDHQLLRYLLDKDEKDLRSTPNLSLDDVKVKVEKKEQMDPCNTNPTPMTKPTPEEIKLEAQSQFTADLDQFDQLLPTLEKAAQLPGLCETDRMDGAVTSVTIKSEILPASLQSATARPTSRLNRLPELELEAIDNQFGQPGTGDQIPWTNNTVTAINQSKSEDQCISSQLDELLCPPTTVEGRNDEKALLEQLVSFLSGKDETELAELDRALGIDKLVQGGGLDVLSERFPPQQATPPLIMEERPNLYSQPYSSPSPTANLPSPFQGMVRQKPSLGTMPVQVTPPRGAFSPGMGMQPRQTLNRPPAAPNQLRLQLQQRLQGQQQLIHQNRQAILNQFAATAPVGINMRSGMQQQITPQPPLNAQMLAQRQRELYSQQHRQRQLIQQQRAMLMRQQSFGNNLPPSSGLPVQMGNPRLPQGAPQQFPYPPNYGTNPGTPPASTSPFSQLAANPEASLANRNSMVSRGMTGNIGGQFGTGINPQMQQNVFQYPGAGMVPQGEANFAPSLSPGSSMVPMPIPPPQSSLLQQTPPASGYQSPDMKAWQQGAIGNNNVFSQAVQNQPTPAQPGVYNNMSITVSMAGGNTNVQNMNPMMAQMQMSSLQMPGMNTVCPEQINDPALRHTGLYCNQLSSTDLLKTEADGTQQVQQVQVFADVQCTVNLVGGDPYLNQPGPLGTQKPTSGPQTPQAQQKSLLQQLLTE
Chain of Oxysterols receptor LXR-beta (Homo sapiens) (P55055 whole entry, looked up, the tested form may be a part): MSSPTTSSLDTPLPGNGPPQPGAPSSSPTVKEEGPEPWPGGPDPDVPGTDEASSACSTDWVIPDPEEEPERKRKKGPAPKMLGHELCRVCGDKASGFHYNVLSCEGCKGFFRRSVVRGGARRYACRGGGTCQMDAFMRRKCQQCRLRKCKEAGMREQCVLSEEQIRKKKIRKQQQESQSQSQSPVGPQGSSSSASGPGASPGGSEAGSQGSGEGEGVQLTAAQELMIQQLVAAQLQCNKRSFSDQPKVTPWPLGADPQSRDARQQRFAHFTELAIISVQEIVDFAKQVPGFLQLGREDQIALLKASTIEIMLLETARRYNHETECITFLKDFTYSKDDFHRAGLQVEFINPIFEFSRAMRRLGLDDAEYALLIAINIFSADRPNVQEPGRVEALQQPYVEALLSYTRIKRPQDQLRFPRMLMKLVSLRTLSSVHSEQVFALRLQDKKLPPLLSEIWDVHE

In general, inhibition refers to the change of the read-out against control, counted positive when it falls. `Cc1sc2ncnc(NCC3COc4ccccc4O3)c2c1C` (stereo unspecified): the inhibition was -48.1% in assay [1]; 26.2% (active) in assay [2]; 18% in [3]; 62% (active) in assay [4]; 46.1% (active) in assay [5]; 57.4% (active) in [6].
`O=C(CSc1nnnn1C1CC2CCC1C2)Nc1ccnc2ccccc12` (stereo unspecified): the inhibition is -14.4% in [1]; 44.7% (active) in [2]; 30% (active) in assay [3]; 61% (active) in [4]; 56.1% (active) in [5]; 59.1% (active) in [6].
As to `Cc1cc(C)c(CN2CCN(C(=O)Cn3cnc4c(NCc5ccccc5)ncnc43)CC2)c(C)c1`, the inhibition in assay [1] is -9.2%; in assay [2], 43.4% (active); in assay [3], 35% (active); in assay [4] it was 54.1% (active); in assay [5] it was 57.5% (active); in assay [6], 57.9% (active).
With `CC(=O)Nc1ccccc1OCC(=O)c1cc(C)n(Cc2cccs2)c1C`, the inhibition in assay [1] was -59.8%; in [2] it was 39.3% (active); in assay [3], 28.7% (active); in assay [4] it was 21.5%; in [5] it was 47.4% (active); in [6], 39.6% (active).
With `CC(=O)NC(c1ccc(Cl)cc1Cl)c1ccc2cccnc2c1O` (stereo unspecified), the inhibition in assay [1] is 67.2% (active); in [2] it was 70.6% (active); in assay [3], 85.4% (active); in assay [4], 102% (active); in [5] it was 86.8% (active); in assay [6] it was 80.2% (active).
For `CCc1c(C)nc2ncnn2c1NCCc1ccc(OC)cc1`, the inhibition in [1] is -21.1%; in assay [2], 28.3% (active); in [3] it was 46.9% (active); in [4], 53.9% (active); in assay [5], 66.2% (active); in [6] it was 42.2% (active).
Consider `O=C(CCl)Nc1ccc(Oc2cnc3ccccc3n2)cc1`, for which the inhibition in assay [1] was 4.66%; in assay [2] it was 2.08%; in assay [3] it was 43.6% (active); in assay [4], 74.4% (active); in [5] it was 77.4% (active); in assay [6] it was 18.3%. Moreover, the inhibition in assay [7] is 19.5%; in assay [8] it was 46.6% (active).
Consider `Cn1nnnc1Sc1ncnc2scc(-c3ccc4c(c3)OCO4)c12`, for which the inhibition in [1] is 0.44%; in [2], 3.16%; in [7], 0.45%; in [8], 21.4%.
For `COc1ccc(CNc2ncc(-c3ccc(F)cc3)n2C)c2ccccc12` the same measures were 41.3%, -14.1%, 24.8% and 94.5% (active).
Turning to `CCn1c(Oc2cccc(Br)c2)nc2c1c(=O)n(C)c(=O)n2C`, the inhibition in [1] is 15.8%; in assay [2], 12.3%; in assay [7] it was -33.4%; in [8], 10.2%.
As to `CN(C)CCNC(=O)c1ccc(Cl)c2cc3ccccc3nc12`, the inhibition in assay [1] is 14.8%; in assay [2] it was 29.6% (active); in assay [3], 70.1% (active); in [4] it was 73.1% (active); in assay [5], 67.4% (active); in assay [6] it was 61% (active). The activation in assay [9] was 0.85%; in [10] it was 8.92% (active).
Take `COc1cccc(N2CCN(c3c(C#N)c(C(F)(F)F)nn3C)CC2)c1`: the inhibition in assay [1] was 48.8% (active); in [2], 32.2% (active); in assay [7], -6.45%; in assay [8], 41.6%.
In the same order, the values of `COc1ccc(-c2noc(CCCCC(=O)N3CCN(c4cc(C)ccc4C)CC3)n2)cc1` are -26%, 32.4% (active), 29.6% and 48.2% (active).
In the same order, the values of `Cc1nc2sc(C(N)=O)c(N)c2c(C)c1CC(=O)c1ccccc1` are 35.5%, 5.05%, -52.2% and 19.1%.
For `O=C(Nc1ccc(N2CCN(C(=O)c3ccco3)CC2)c(Cl)c1)c1cc2ccccc2o1` the same measures were -30.1%, 6.89%, 53.3% (active) and 3.49%.
As to `Cc1noc(/C=C/c2ccco2)c1S(=O)(=O)N1CCC(C(=O)Nc2ccc(Cl)cn2)CC1`, the inhibition is 16.8% in assay [1], 24.4% in assay [2], 17.2% in [7] and 24.2% in assay [8].
Regarding `O=C(Nc1ccc2c(c1)OCCO2)C(c1cc2ccccc2o1)N1CCN(c2ccc(F)cc2)CC1` (stereo unspecified), the inhibition was 3.86% in [1], -2.84% in assay [2], -43.1% in [7] and 28.6% in assay [8].
For `Cc1ccc(C(=O)c2cccc(N)c2)cc1C` the same measures were -41.2%, 3.5%, 58% (active) and 76.3% (active).
For the molecule `COc1ccc(CCNc2c(C)c(C)nc3ncnn23)cc1`, the inhibition in assay [1] is -13.9%; in assay [2], 29.1% (active); in assay [4] it was 58.5% (active); in [5], 62.6% (active).
Consider `Cc1sc2ncnc(N3CCC(C(=O)N(C)CC(=O)Nc4cccc(F)c4)CC3)c2c1C`, for which the inhibition is 33.5% in [1], 22.7% in assay [2], -11.2% in [7] and 25.1% in assay [8].
In the same order, the values of `c1cn(-c2ncnc3sc4c(c23)CCCC4)cn1` are 11.4%, 7.19%, -1.75% and -4.88%.
Regarding `C=C1C(=O)C23CCC4C(C)(C(=O)OC)CCCC4(C)C2CCC1(O)C3` (stereo unspecified), the inhibition is -0.73% in [1]; 53.7% (active) in [2]; 67.4% (active) in assay [3]; 70.5% (active) in assay [4]; 82.1% (active) in [5]; 74% (active) in assay [6]. Also, the figures for the inhibition in assay [7] and in [8] were 83.1% (active) and 98.2% (active), respectively.
For the molecule `O=C(Nc1ccc2c(c1)OCCO2)c1[nH]c(C(F)(F)F)nc1-c1ccccc1`, the inhibition in [1] is -3.74%; in [2], -15.6%; in assay [7], -38.1%; in assay [8], 49.1% (active).
